High-throughput results deposited in PubChem BioAssay by National Center for Advancing Translational Sciences (NCATS).
HT1080 IDH1KD tx: qHTS for induction of synthetic lethality in tumor cells producing 2HG: qHTS for the HT-1080-IDH1KD cell line | HT-1080 IDH1 knockdown viability, ATP luminescence, 48 h | Potency, µM (titrated, usually from 46.1 µM), for the others: top-dose activity, negative = toxicity, hits mostly cytotoxic | 360,000 tested, 2% active;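 further: 0% = DMSO wells and -100% = cell-free medium wells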
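Viability of IDH1-knockdown HT-1080 fibrosarcoma cells was assessed by CellTiter-Glo after 48 h at 37 °C with titrated compound; concentration-effect curves were classified by fit quality and response size.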
ATXN2 expr inh: Primary qHTS for Inhibitors of ATXN expression; HEK-293 ATXN2-luciferase reporter, luminescence, 24 h; Potency, µM (highest dose often 57 µM), for the others: at the top dose activity change, negative = inhibition, hits mostly inhibitors; 360,000 tested, 0.72% active; AID 1745845, 2022; further: on the % scale 0 is the no-effect control and ±100 the full control effect; nearly all actives have a fitted effect of over 55% in size
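ATXN2-luciferase reporter cells (luciferase flanked by upstream and downstream ATXN2 gene portions) were treated 24 h at 37 °C with compounds at up to 57 uM. SteadyGlo luminescence gave expression; GF-AFC fluorescence gave viability.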
KB-3-1 tox: qHTS assay for MDR1-selective chemotherapeutics: Primary screen using the parental adenocarcinoma cell KB-3-1. KB-3-1 viability, CellTiter-Glo ATP luminescence, 72 h. Potency, µM (series often up to 46.1 µM), hits mostly cytotoxic. 400,000 tested, 1.4% active. AID 1347075, 2019; further: on the % scale 0 is the no-effect control and ±100 the full control effect; nearly all actives have a fitted effect of over 60% in size
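KB-3-1 cells, DMEM (no phenol red) + 10% FBS; compound by pin transfer, 72 h, 37 °C. Readout: CellTiter-Glo luminescence after 10 min. Data normalized, curve-fitted.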
S2 tox: Viability Counterscreen for Primary qHTS for Inhibitors of ATXN expression; 400,000 tested, 0.49% active; Potency, µM (doses to about 56.7 µM), most hits filed as cytotoxic; S2 cells (HEK-293 line with an ATXN2-luciferase reporter) viability, CellTiter-Fluor protease fluorescence, 24 h; further: nearly all actives have a fitted effect of over 40% in size
KB-V1 MDR tox: qHTS assay for MDR1-selective chemotherapeutics: Primary screen using the drug-selected MDR subline cells KB-V1; 400,000 tested, 3.4% active; Potency, µM (doses to about 46.1 µM), usual class: cytotoxic; AID 1347076, 2019; KB-V1 MDR cells viability, CellTiter-Glo, 72 h; further: on the % scale 0 is the no-effect control and ±100 the full control effect; nearly all actives have a fitted effect of over 60% in size
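Cells of the MDR subline KB-V1 are plated, dosed with compound at multiple concentrations, and incubated 72 h at 37 degrees C; CellTiter-Glo is then added and luminescence read after 10 min.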
HT1080NT lethal: qHTS for induction of synthetic lethality in tumor cells producing 2HG: qHTS for the HT-1080-NT fibrosarcoma cell line. HT-1080-NT fibrosarcoma viability, CellTiter-Glo ATP luminescence, 48 h. Potency, µM (highest dose often 46.1 µM), for inactives: at the highest dose activity, negative = less viability, most hits filed as cytotoxic. 360,000 tested, 1.6% active. AID 686970, 2013;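 further: NT is the 2HG producing partner of a matched IDH1 knockdown line; 0% = DMSO-treated cells and -100% = media-only wells without cells; nearly all actives have a fitted effect of over 55% in size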
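Viability of the 2HG-overproducing fibrosarcoma line after 48 hours of compound exposure at 37 degrees C was determined by luminescence with CellTiter-Glo, and concentration-effect curves were then fitted and categorized.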
* hit, by the source's call; i = inactive; u = inconclusive; x = no result given; [ ] = dose if it differs, or a comment. Compounds with a hit are over-represented: about 6.2% of the library has one in this group of screens. The call rests on the fitted dose curve; in most records, active means well fitted curve in the direction sought with a large enough effect; inconclusive means small, poorly fitted or top-dose-only effect, or another doubt; inactive means no such curve, though single readings can be large; an effect the other way counts as inactive or inconclusive. Potency means the concentration at half of the fitted maximal effect.

SMILES	HT1080 IDH1KD tx	ATXN2 expr inh	KB-3-1 tox	S2 tox	KB-V1 MDR tox	HT1080NT lethal
COc1cccc(Cn2c(=O)n(CC3CCC(C(=O)N4CCCCC4)CC3)c(=O)c3sccc32)c1 (stereo not given)	x	u	i	u	i	x
COC(=O)c1c(OCc2cccnc2)cc(=O)n2c1CCN(C(=O)c1c3c(nn1C)CCCC3)CC2	x	x	x	i	x	x
CC(NCC(O)COCCC12CC3CC(CC(C3)C1)C2)c1ccccc1 (stereo not given)	u	32µM*	u	x	u	u
CNc1ncnc2c1ncn2[C@@H]1O[C@H](CO)[C@@H](O)[C@H]1O	12%	63%	i	i	i	14%
Cc1ccc(C(=O)N(Cc2cc3cccc(C)c3nc2N2CCC(O)CC2)C2CC2)cc1	x	x	x	i	x	x
S=C(SSC(=S)N1CCOCC1)N1CCOCC1	0.73µM*	u	i	u	i	1.2µM*
COc1cc(C(=O)OCC(=O)N2c3ccccc3NC(=O)C2(C)C)ccc1OCC(C)C	-14%	-16%	i	i	21µM*	-2%
COC(=O)NC(=C(Cl)Cl)S(=O)(=O)c1ccccc1	-3%	u	16µM*	u	18µM*	-2%
COc1ccccc1C1CN(Cc2c(C)nn(C)c2Cl)Cc2ccccc2O1 (stereo not given)	x	x	x	i	x	x
CN[C@H]1[C@@H](O)[C@@H]2O[C@@H]3O[C@H](C)CC(=O)[C@]3(O)O[C@@H]2[C@@H](NC)[C@H]1O	x	27µM*	x	x	x	x
CCCCNC(=O)C[C@@H]1C[C@@]2(C(=O)OC)CC(C)(C)CC=C2N(Cc2cccc3ccccc23)C1=O	u	x	i	x	u	-27%
CCCCN1/C(=C/c2cccc[n+]2C)Sc2cc(NC(C)=O)ccc21	-1%	x	i	i	i	15%
COc1cccc(-c2ccc(O)c(CNCc3cccc(OC)c3OC)c2)n1	x	x	x	i	x	x
COc1ccc2cc(CNCc3ccccc3Cl)c(N3CCCC(CO)C3)nc2c1 (stereo not given)	x	x	x	i	x	x
CN(C)S(=O)(=O)c1ccc(C(=O)Nc2c(C(=O)Nc3ccc(F)cc3)oc3ccccc23)cc1	x	18%	i	i	i	x
CC(=O)c1cn(CC(=O)Nc2ccc(C)c(C)c2)c2ccccc12	2%	3%[11.3 µM]	i	i	i	2%
CC1(C)CC(N2CCN(c3ccccc3)CC2)=CC(=[N+]2CCCC2)C1	14µM*	u	12µM*	i	i	1.1µM*
COc1ccc(NC(=O)c2cccnc2)c([N+](=O)[O-])c1	u	-21%	16µM*	u	u	u
CCN(CC)CCC(=O)N1C/C(=C/c2ccccc2)C(=O)/C(=C\c2ccccc2)C1	2.9µM*	24µM*	i	13µM*	u	u
Cc1ccc2nc3c(c(Nc4cccc(O)c4)c2c1)CCC3	u	-21%	u	u	u	18µM*
Cc1ccc2ncc(C(=O)N3CCN(c4ccccc4F)CC3)c(=O)n2c1	x	14%	i	i	u	x
Cn1c(SCc2cc(=O)n3cc(Br)ccc3n2)nnc1C1COc2ccccc2O1 (stereo not given)	9%	1%	i	i	12µM*	0%
CCN(CC)CCNC(=O)c1cc(-c2ccc(Br)s2)nc2ccccc12	u	x	i	x	u	18µM*
CC(=O)Nc1ccc(S(=O)(=O)NCCSCc2cccc(Cl)c2)cc1	-21%	-2%	i	i	i	-9%
CC(=O)Nc1cccc(-c2csc(Nc3ccc(C)cn3)n2)c1	u	60%	i	i	i	u
SMILES	HT1080 IDH1KD tx	ATXN2 expr inh	KB-3-1 tox	S2 tox	KB-V1 MDR tox	HT1080NT lethal
NS(=O)(=O)c1ccc(N/N=C2/CCCCC2C2CCCCC2)c([N+](=O)[O-])c1 (stereo not given)	u	u	u	u	i	18µM*
Cn1c(=O)c2c(nc(SCC(=O)N3CCCCCC3)n2C)n(C)c1=O	-13%	1%	i	i	15µM*	0%
Fc1ccc(N/N=C/c2cccnc2)c(F)c1	15µM*	-3%	i	i	i	u
Cc1nc(N2N=C3/C(=C/c4ccc(F)cc4)CCCC3C2c2ccc(F)cc2)sc1C(=O)N(C)C (stereo not given)	-1%	u	u	x	21µM*	4%
Cc1cc(C(=O)CN2C(=O)C(=O)N(Cc3ccco3)C2=O)c(C)n1CCc1ccc(F)cc1	u	-5%	18µM*	u	15µM*	u
Cc1c(Cl)cccc1NC(=O)Cn1cnc2nc3c(cc2c1=O)CCCC3	x	3%	i	i	u	x
COc1ccc(-c2cn[nH]c2-c2ccc(OCc3ccc([N+](=O)[O-])cc3)cc2O)cc1	-20%	-8%	u	u	3.7µM*	0%
OC[C@H]1O[C@@H](n2cnc3c(NC4CCCC4)nc(Cl)nc32)[C@H](O)[C@@H]1O	7%	10%	i	i	i	-4%
CCOc1ccc(NC(=O)C(=O)NCCc2sc(-c3ccc(C)cc3)nc2C)cc1	x	4%	i	i	i	x
COc1ccc(C)cc1NS(=O)(=O)c1ccc(Br)s1	0%	-6%	i	i	i	-29%
Cc1ccccc1[C@H](NC1c2ccccc2C=Cc2ccccc21)P(=O)(c1ccccc1)c1ccccc1	13µM*	u	u	u	u	15µM*
Cc1cccc(-c2cnc(C(O)Cc3ccccc3)[nH]2)c1 (stereo not given)	u	13%	u	i	u	u
CCC1CCCCN1CCCNC(=O)c1ccc2c(c1)sc1nc(-c3ccc(F)cc3)cn12 (stereo not given)	x	-18%	i	u	i	x
COc1ccc(NS(=O)(=O)c2cc(NC(=O)c3ccco3)ccc2N2CCCCC2)cc1	u	-31%	21µM*	i	i	-25%
Cc1ccc(NC(=O)CCCCCCCCCCC2COCCO2)c(C)c1 (stereo not given)	11%	-27%	i	i	18µM*	12%
Cc1ccc(NC(=O)CC(=O)Nc2ccc(C)cc2C)c(C)c1	4%	x	u	i	i	2%
Cc1ccc(/C=C/C(=O)c2c(C)cc(C)[nH]c2=O)cc1	10µM*	u	u	u	u	u
Cc1ccc(NC(=O)C2CCN(S(=O)(=O)c3ccc4[nH]c5c(c4c3)CCCCC5)CC2)cc1	x	x	i	x	i	x
CC(C)Cn1c2c(c(O)c(C(=O)Nn3c(Cc4ccccc4)nc4ccccc4c3=O)c1=O)CCCC2	-4%	-19%	u	i	u	-3%
COc1ccc(C(=O)CC(=O)Nc2ccc([N+](=O)[O-])cc2)cc1	u	u	i	u	i	u
